Screening results from PubChem BioAssay.
Rows were chosen to be rich in hits. Some 21% of all compounds tested hit in one or more screens of this group.
ClpP mod: qHTS Assay for Activators of ClpP; ATP-dependent Clp protease proteolytic subunit (Bacillus subtilis (strain 168)), P80244; purified B. subtilis ClpP, FRET peptide cleavage, 20 min; Potency, µM (top dose mostly 57.5 µM), for inactives: top-dose activity change, negative = active; actives 1.9% (n = 340,000); AID 651965, 2013; active = well fitted falling curve with a large enough effect; inconclusive = small, poorly fitted or top-dose-only effect; inactive = no such curve, though single readings can be large or run the other way; also: potency is read from the fitted curve at half-maximal effect; the source files actives as falling curves though it sought activators and does not explain the sign; nearly all actives have a fitted effect of over 65% in size
Target sequence (P80244 whole entry, looked up): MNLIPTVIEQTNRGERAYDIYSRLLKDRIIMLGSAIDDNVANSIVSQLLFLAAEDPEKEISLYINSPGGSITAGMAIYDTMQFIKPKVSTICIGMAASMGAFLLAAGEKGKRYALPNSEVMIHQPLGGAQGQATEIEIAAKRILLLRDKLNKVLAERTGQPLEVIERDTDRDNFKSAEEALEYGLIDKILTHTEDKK
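FRET quenching reversal measured ClpP activation: 10 microg/mL B. subtilis ClpP at pH 8 with the FRET-FV decapeptide, read at 430 nm after 320 nm excitation. The 20-min minus 0-min signal was scaled between DMSO/no-enzyme wells and ADEP (5.8 microM final).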
D3 ag: activates the human D3 dopamine receptor; P35462; D3R DiscoveRx beta-arrestin cells, luminescence, 90 min; max activation, %; actives 0.58% (n = 410,000); AID 652048; in the data active = max activation above about 30%; also: 0% is about no effect
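Agonist mode: compounds and dopamine controls were applied to plated cells for 90 min at 37 degrees C after an overnight attachment at 1500 cells/well. Luminescent read-out followed 30 - 60 minutes at room temperature with DiscoveRx detection reagent.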
DRD3 antagonist: blocks the human D3 dopamine receptor. P35462. D3R cells, DiscoveRx beta-arrestin luminescence, antagonist mode; stronger effect = lower value. max response, negative = inhibition, %. actives 2.5% (n = 360,000). AID 652054; in the data active = max response below about -50%; inconclusive = no clear call, values can overlap the other calls; also: % is scaled to controls: 0 for no effect and ±100 for the full control effect
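Cells plated overnight at 1500 cells/well, then exposed to library compounds with dopamine controls for 90 minutes at 37 degrees C. DiscoveRx reagent added for 30–60 minutes at room temperature; luminescence read, quantitative HTS format.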
IL1B secr inh: blocks inflammasome-driven IL-1 beta release; activity change, % at 57.5 µM; actives 4.7% (n = 360,000); THP-1 LPS/ATP IL-1B secretion, AlphaLISA, 16 h; stronger effect = lower value; in the data active = activity change below about -50%; inconclusive = mostly about -30% to -49%; also: % is scaled to controls: 0 for no effect and ±100 for the full control effect
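Secreted IL-1B measured by AlphaLISA bead assay after 16 h compound exposure of THP-1 cells; compounds (final up to 57.5 uM) added 1 h before LPS (250 ng/mL) and ATP (1.25 mM) stimulation; lower signal means less secretion.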
TDP1 cell CPT: growth inhibition of DT40 Tdp1-/-;hTDP1 cells with camptothecin (screen for TDP1 inhibitors); chicken DT40 Tdp1-/-;hTDP1 cells + 20 nM CPT, ATP luminescence, 48 h; Potency, µM (titrated, usually from 46.2 µM), inactives show at the highest dose activity change, negative = growth inhibition, hits mostly inhibitors; actives 12% (n = 420,000); AID 686979; also: potency is read from the fitted curve at half-maximal effect; % is scaled to controls: 0 for no effect and ±100 for the full control effect; nearly all actives have a fitted effect of over 55% in size
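Cell growth measured by CellTiter-Glo luminescence after a minimum 48 h, 37 C compound exposure with 20 nM CPT in Tdp1-knockout DT40 cells stably expressing hTDP1, seeded 400/well; qHTS titration format.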
TDP1 cell noCPT: qHTS for Inhibitors of human tyrosyl-DNA phosphodiesterase 1 (TDP1): qHTS in cells in absence of CPT; DT40 Tdp1-/- hTDP1 cells, no CPT, ATP luminescence, 48 h; Potency, µM (doses to about 46.2 µM), without a hit: at the highest dose activity change, negative = growth inhibition, most hits filed as inhibitors; actives 15% (n = 420,000); also: potency is read from the fitted curve at half-maximal effect; % is scaled to controls: 0 for no effect and ±100 for the full control effect; nearly all actives have a fitted effect of over 55% in size
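Stably hTDP1-transfected Tdp1-null chicken DT40 cells were treated with library compounds minus camptothecin and grown for at least 48 hr at 37 °C, after which cellular ATP was quantified by luminescence.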
Numbers without * were called inactive; ? = inconclusive; . = no result shown. Unless noted, calls follow the shape of the dose curve; as a rule, active = well fitted inhibition curve with a large enough effect; inconclusive = small, poorly fitted or top-dose-only effect; inactive = flat fitted curve, though single readings scatter.

SMILES	ClpP mod	D3 ag	DRD3 antagonist	IL1B secr inh	TDP1 cell CPT	TDP1 cell noCPT
CCOC(=O)c1cc(-c2ccccc2)sc1NC(=O)C(C)OC(=O)c1cccnc1Cl (centres undefined)	?	1	8	0	23µM*	23µM*
CCOc1ccc(N2C(=O)CC(Sc3nc(C)cc(C)n3)C2=O)cc1 (centres undefined)	0%	-13	-20	36	-20%	1%
O=C(N/N=C/c1ccc(-c2ccccc2[N+](=O)[O-])o1)c1cncc(Br)c1	-2%	4	-22	?	?	?
C=C(C)C(=O)Nc1cccnc1Oc1ccc(F)cc1F	.	5	6	14	-1%	1%
COc1ccc(NC(=O)Nc2nnc(N(CC(C)C)CC(C)C)s2)c(OC)c1	1%	-2	.	.	?	18µM*
COc1cc(OC)c(C(=O)OCC(=O)N2CCN(S(=O)(=O)c3ccc(C)cc3C)CC2)cc1OC	-7%	-2	24	15	?	?
Oc1ccccc1CNCCCN1CCOCC1	0%	0	-23	15	0%	23%
O=c1cc(-c2ccc(O)cc2)oc2ccccc12	-15%	-4	4	5	?	?
CCOC(=O)C1=C(COC(=O)CSc2ccc(C)cc2)NC(=O)NC1C (centres undefined)	0%	3	-15	54	2%	13%
NC(=O)c1ccccc1N/C=C/C(=O)c1ccccc1	5%	1	4	0	8%	12%
COc1ccc2[nH]c(=O)c(CNc3ccccc3OC)cc2c1	.	3	5	-12	6.5µM*	13µM*
O=S(=O)(Nc1nc2ccccc2nc1Nc1ccc(N2CCOCC2)cc1)c1cc(Cl)ccc1Cl	-2%	2	28	32	?	13µM*
COc1ccc([C@H]2/C=C\CN(Cc3ccc(N(C)C)cc3)[C@@H](C)C(=O)N2Cc2ccc(F)cc2)cc1	-9%	-9	25	3	?	?
O=C(CC(C(=O)c1ccccc1)c1ccccc1)c1ccccc1 (centres undefined)	.	12	26	?	?	21µM*
CCN(CC)c1ccc(C(=O)NCc2ccc3c(c2)CCN3C(=O)c2ccccc2)cc1	?	7	.	.	21µM*	23µM*
COc1ccc(-c2ccc(SCC(=O)c3ccccc3)nn2)cc1OC	.	13	-1	-8	?	13µM*
CN1CCN(S(=O)(=O)c2cccc(C(=O)N(Cc3nnc(-c4ccccc4Cl)o3)C3CC3)c2)CC1	-9%	1	4	-4	4%	-30%
C/C(=N/OCC(=O)NCCCCCCNC(=O)CO/N=C(/C)c1cccs1)c1cccs1	-21%	8	6	-2	?	?
COc1ccc(OC)c(CCNc2nccn(-c3ccc(C)c(C)c3)c2=O)c1	-14%	4	.	.	15µM*	21µM*
CC(C)c1ccc(NC(=O)CCNC(=O)Cn2cnc3ccccc3c2=O)cc1	4%	-19	-8	41	2%	-12%
COc1ccc([C@H]2CC(=O)C=C(c3ccc(Cl)c(C(F)(F)F)c3)C2)cc1OC	-4%	7	-8	-56*	?	?
